From PubChem
An excerpt weighted towards active compounds, which were near 3.3% of everything screened.
Giardia FBPA inh-1 – inhibitors of Giardia lamblia fructose-1,6-bisphosphate aldolase; A8B2U2; purified Giardia FBPA; Potency, µM (doses to about 59.6 µM), for the others: top-dose activity, negative = inhibition, hits mostly inhibitors; 0.71% of 290,000 active; further: nearly all actives have a fitted effect of over 55% in size
Target sequence (A8B2U2 whole entry, looked up): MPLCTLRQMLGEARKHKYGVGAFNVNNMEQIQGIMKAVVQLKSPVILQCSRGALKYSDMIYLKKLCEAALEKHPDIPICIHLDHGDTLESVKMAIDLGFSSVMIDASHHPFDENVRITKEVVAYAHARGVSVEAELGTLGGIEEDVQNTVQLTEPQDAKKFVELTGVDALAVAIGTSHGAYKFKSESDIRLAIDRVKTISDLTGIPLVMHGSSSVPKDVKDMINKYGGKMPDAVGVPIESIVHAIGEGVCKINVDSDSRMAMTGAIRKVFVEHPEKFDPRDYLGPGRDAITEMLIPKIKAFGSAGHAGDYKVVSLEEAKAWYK
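Giardia FBPA (40 nM reagent) was preincubated 10 min at RT with compound (up to 57.5 uM final), then substrate plus GAPDH/TPI/NAD/arsenate coupling system with diaphorase/resazurin was added; resorufin fluorescence (525/598 nm) was read after 20 min.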
Tb PYK inh – T. brucei pyruvate kinase inhibition. TbPYK enzyme, Kinase-Glo Plus ATP luminescence, 45 min. AID 624173. 0.12% of 410,000 active. Potency, µM (doses to about 76.8 µM), for the others: at the highest dose activity, negative = inhibition, hits mostly inhibitors. Q57TT1; further: nearly all actives have a fitted effect of over 50% in size
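Activity of T. brucei pyruvate kinase was followed by Kinase-Glo Plus luminescence after the enzyme reacted 45 min at room temperature with 130 uM ADP (final) and substrate. Test compounds were added before ADP at multiple concentrations.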
Sm TGR inh – inhibitors of Schistosoma mansoni thioredoxin glutathione reductase; purified TGR, DTNB reduction, TNB absorbance 405 nm; Potency, µM (top dose mostly 114 µM), without a hit: at the highest dose activity change, negative = inhibition, actives largely listed as inhibitors; 3% of 360,000 active; AID 485364; further: nearly all actives have a fitted effect of over 60% in size
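First, TGR (20 nM dispensed) and NADPH were mixed with compound. Second, a 15 min room-temperature incubation followed. Third, further NADPH and then DTNB were added to start the reaction. Finally, TNB absorbance was monitored kinetically.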
RE007 growth inh – less growth of the S. pombe RE007 Vpr strain; S. pombe RE007 Vpr strain, BacTiter-Glo ATP luminescence, 24 h; Potency, µM (top dose mostly 92.2 µM), for inactives: at the highest dose activity change, negative = less growth, hits mostly inhibitors; 0.21% of 360,000 active; active means well fitted falling curve with a large enough effect; inconclusive means small, poorly fitted or top-dose-only effect; inactive means no such curve, though single readings can be large or run the other way; further: nearly all actives have a fitted effect of over 50% in size
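Fission yeast RE007 carrying one integrated HIV-1 vpr copy, seeded at OD 0.01 in PMG+AL medium with 23 nL pinned compound. Grown 24 h at 30 degrees; viability read by BacTiter-Glo luminescence after 5 min.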
LmPK inh – inhibitors of Leishmania mexicana pyruvate kinase | Q27686 | Potency, µM (top dose mostly 57.5 µM), for the others: at the highest dose activity change, negative = inhibition, actives largely listed as inhibitors | AID 1721 | purified LmPK, Kinase-Glo ATP luminescence, 1 h | 0.37% of 290,000 active
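Kinase-Glo luminescence read after 1 h RT reaction of 0.1 nM LmPK with 0.5 mM PEP and 0.1 mM ADP. Activity scaled between uninhibited and enzyme-free controls.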
Giardia growth – Giardia lamblia growth inhibition. shares compounds with Giardia FBPA inh-1. AID 2785. 5% of 1,500 active. Potency, µM (titrated, usually from 57.5 µM), inactives show at the top dose activity change, negative = inhibition, usual class: inhibitors. Giardia lamblia trophozoite growth inhibition;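 further: trophozoites exposed to compound for 48 h at 37 °C; nearly all actives have a fitted effect of over 70% in size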
Mammalian tox – counter-screen for Giardia aldolase inhibitors: mammalian cell toxicity; 4% of 1,500 active; shares compounds with Giardia FBPA inh-1; mammalian cell viability counter-screen, qHTS; Potency, µM (series often up to 57.5 µM), inactives show top-dose viability change, negative = toxicity, hits mostly inhibitors;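 further: Chinese hamster ovary cells used as mammalian cytotoxicity surrogate; viability measured as cellular ATP by luminescence; compound exposure lasted 48 h before reading; nearly all actives have a fitted effect of over 60% in size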
Giardia FBPA inh-2 – confirmation of Giardia fructose-bisphosphate aldolase inhibitors. shares compounds with Giardia FBPA inh-1. purified Giardia aldolase enzyme activity, qHTS. Potency, µM (highest dose often 57.5 µM), inactives show top-dose activity change, negative = inhibition, most hits filed as inhibitors. 5% of 1,500 active; further: nearly all actives have a fitted effect of over 45% in size
Rabbit aldolase – selectivity test for Giardia aldolase inhibitors: rabbit aldolase | shares compounds with Giardia FBPA inh-1 | Rabbit muscle FBPA enzyme inhibition, selectivity counter-screen | Potency, µM (doses to about 57.5 µM), without a hit: top-dose activity, negative = inhibition, hits mostly inhibitors | 4% of 1,500 active; further: nearly all actives have a fitted effect of over 60% in size
Target sequence (P00883 whole entry, looked up): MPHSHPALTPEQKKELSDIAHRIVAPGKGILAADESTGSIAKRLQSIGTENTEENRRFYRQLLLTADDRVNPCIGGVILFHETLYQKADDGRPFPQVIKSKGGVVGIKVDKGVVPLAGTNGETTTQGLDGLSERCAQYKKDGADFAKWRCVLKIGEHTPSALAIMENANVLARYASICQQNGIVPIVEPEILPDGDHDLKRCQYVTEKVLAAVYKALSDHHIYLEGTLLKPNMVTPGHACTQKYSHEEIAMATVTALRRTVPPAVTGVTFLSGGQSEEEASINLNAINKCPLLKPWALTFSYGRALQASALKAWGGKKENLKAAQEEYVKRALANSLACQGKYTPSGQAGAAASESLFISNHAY
GAPDH counter – GAPDH inhibition flagged for Giardia aldolase hits. GAPDH coupling enzyme counterscreen, biochemical, qHTS. AID 2795. 6% of 1,500 active. Potency, µM (highest dose often 57.5 µM), without a hit: top-dose activity change, negative = inhibition, actives largely listed as inhibitors. shares compounds with Giardia FBPA inh-1; further: nearly all actives have a fitted effect of over 55% in size
* = called active by the depositor; [ ] = dose if it differs, or a comment. Unless noted, the call rests on the fitted dose curve; in most records, active means well fitted curve in the direction sought with a large enough effect; inconclusive means small, poorly fitted or top-dose-only effect, or another doubt; inactive means no such curve, though single readings can be large; an effect the other way counts as inactive or inconclusive. On the % scale 0 is the no-effect control and ±100 the full control effect; potency means the concentration at half of the fitted maximal effect.

For CCN(CCNCC(O)COc1ccccc1C(C)C)c1cccc(C)c1 (configuration not stated) the results were Giardia FBPA inh-1 22.4µM*, Tb PYK inh 19.3%, Sm TGR inh 8.5%, RE007 growth inh 1.6%, LmPK inh -6.2%, Giardia growth 11.6%, Mammalian tox -25.5%, Giardia FBPA inh-2 -5.5%, Rabbit aldolase 0.4% and GAPDH counter -16.0%.
CCN(C(=O)COC(=O)c1ccccc1Nc1cccc(C)c1C)C1CCS(=O)(=O)C1 (configuration not stated) was read as Giardia FBPA inh-1 -20.2%, Tb PYK inh -2.4%, Sm TGR inh -0.6%, RE007 growth inh 30.3% and LmPK inh -0.2%.
Screening Cc1ccc(/C=C2\SC(=S)N(CC3CCCO3)C2=O)o1 (configuration not stated) returned Giardia FBPA inh-1 17.7µM*, Tb PYK inh inconclusive, Sm TGR inh 3.98µM*, RE007 growth inh 2.4%, LmPK inh -7.4%, Giardia growth -22.1%, Mammalian tox 10.3%, Giardia FBPA inh-2 -22.8%, Rabbit aldolase -10.2% and GAPDH counter -17.7%.
CC(=O)OCC1=C(C(=O)O)N2C(=O)[C@@H](NC(=O)Cc3ccccc3)[C@H]2SC1 was read as Tb PYK inh -1.6% and RE007 growth inh -7.3%.
Screening O=C(Nc1ccc(Br)cc1F)c1ccc2nsnc2c1 returned Giardia FBPA inh-1 -4.0%, Tb PYK inh inconclusive, Sm TGR inh -0.5%, RE007 growth inh 4.7% and LmPK inh 1.4%.
COc1ccc(CN(C)CC(=O)Nc2sc3c(c2C#N)CCC3)c(OC)c1 was read as Giardia FBPA inh-1 17.7µM*, Tb PYK inh -5.5%, Sm TGR inh -6.3%, RE007 growth inh -7.0%, LmPK inh -0.9%, Giardia growth 17.1%[10.4 µM], Mammalian tox 3.5%, Giardia FBPA inh-2 1.9%, Rabbit aldolase 10.8% and GAPDH counter -5.7%.
For Cc1cc(C)c2nc(-c3ccccn3)cc(C(=O)NCCc3ccc(S(N)(=O)=O)cc3)c2c1 the results were Giardia FBPA inh-1 17.7µM*, Tb PYK inh -16.4%, Sm TGR inh 5.5%, RE007 growth inh 13.8%, LmPK inh 8.7%, Giardia growth 2.7%[10.4 µM], Mammalian tox -1.1%, Giardia FBPA inh-2 -1.2%, Rabbit aldolase 3.3% and GAPDH counter 14.6%.
COC/C=C/C1=CC2=CC(=O)C(C)(O)C(=O)C2=CO1 (configuration not stated) was read as Giardia FBPA inh-1 9.2%.
`C=CCN1C(=O)/C(=C/c2ccsc2)SC1=S` gave Giardia FBPA inh-1 0.9%, Tb PYK inh 0.3%, Sm TGR inh -4.0%, RE007 growth inh 2.4% and LmPK inh 4.2%.
For Cc1nc(NC(=O)CN2CC(C)OC(C)C2)sc1C(=O)N(C)C (configuration not stated) the results were Giardia FBPA inh-1 11.2µM*, Tb PYK inh 2.3%, Sm TGR inh 4.1%, RE007 growth inh -1.8%, LmPK inh -4.2%, Giardia growth 14.8%, Mammalian tox 0.9%, Giardia FBPA inh-2 7.5%, Rabbit aldolase 8.0% and GAPDH counter 8.7%.
Screening Cc1csc2c(SCC(=O)NNC(=O)C(Cl)Cl)ncnc12 returned Giardia FBPA inh-1 23.9%, Tb PYK inh 1.8%, Sm TGR inh inconclusive, RE007 growth inh 14.4% and LmPK inh 4.3%.
Screening CCOC(=O)c1ccc(N=c2sc(C(=O)OC)cc(=O)n2-c2ccc(C(=O)OCC)cc2)cc1 returned Giardia FBPA inh-1 0.8%, Tb PYK inh 2.1%, Sm TGR inh 9.1%, RE007 growth inh -1.7% and LmPK inh -1.7%.
For Cc1cc2cc(C(c3nnnn3CC3CCCO3)N3CCCc4ccccc43)c(=O)[nH]c2cc1C (configuration not stated) the results were Giardia FBPA inh-1 3.97µM*, Tb PYK inh -0.8%, Sm TGR inh inconclusive, RE007 growth inh -6.5%, LmPK inh -4.7%, Giardia growth 1.0%, Mammalian tox -4.5%, Giardia FBPA inh-2 -13.2%, Rabbit aldolase -2.9% and GAPDH counter -19.5%.
O=C(Nc1ccc(F)cc1)Oc1ccc[nH]c1=O was read as Giardia FBPA inh-1 inconclusive, Tb PYK inh 5.8%, Sm TGR inh inconclusive, LmPK inh -4.6%, Giardia growth 6.9%[38.3 µM], Mammalian tox -17.4%, Giardia FBPA inh-2 0.461µM*, Rabbit aldolase inconclusive and GAPDH counter -29.7%.
For N#CC1=C2SCN(c3ccc(F)cc3)CN2C(=O)CC1c1cccc(F)c1 (configuration not stated) the results were Giardia FBPA inh-1 7.06µM*, Tb PYK inh inconclusive, Sm TGR inh inconclusive, RE007 growth inh -7.9%, LmPK inh 1.6%, Giardia growth 11.8%, Mammalian tox 4.9%, Giardia FBPA inh-2 -27.8%, Rabbit aldolase inconclusive and GAPDH counter -25.5%.
`CSc1cccc(N2CC(C(=O)NCCN3C(=O)S/C(=C\c4cccnc4)C3=O)CC2=O)c1` (configuration not stated) gave Tb PYK inh -2.1%, Sm TGR inh -0.1% and RE007 growth inh 15.2%.
Screening N#Cc1ccc(Cl)cc1NC(=O)CNCc1cccs1 returned Giardia FBPA inh-1 15.8µM*, Tb PYK inh 35.1%, Sm TGR inh -7.2%, RE007 growth inh -1.6%, LmPK inh -2.6%, Giardia growth inconclusive, Mammalian tox 9.4%, Giardia FBPA inh-2 1.5%, Rabbit aldolase 3.8% and GAPDH counter 7.9%.
For Cc1ccc(C(=S)N2CCN(Cc3ccccc3)CC2)cc1 the results were Giardia FBPA inh-1 15.8µM*, Tb PYK inh inconclusive, Sm TGR inh -7.3%, RE007 growth inh -22.2%, LmPK inh -0.1%, Giardia growth inconclusive, Mammalian tox 9.2%, Giardia FBPA inh-2 -5.6%, Rabbit aldolase 8.8% and GAPDH counter -16.3%.
Screening O=C(Cc1n[nH]c(=O)c2ccccc12)N/N=C/c1cc2c(cc1Cl)OCO2 returned Giardia FBPA inh-1 -5.8%, Tb PYK inh -0.8%, Sm TGR inh -1.0%, RE007 growth inh 3.7% and LmPK inh -2.5%.
